# High-throughput results as filed in PubChem.
# Hits are enriched below; roughly 12% of the tested compounds scored in any of these assays.
# Sfp PPTase inh – qHTS Assay for Inhibitors of Bacillus subtilis Sfp phosphopantetheinyl transferase (PPTase); Biochemical Sfp PPTase activity, qHTS; Potency, µM, without a hit: largest response in the series, negative = inhibition, most hits filed as inhibitors; actives 3.5% (n = 310,000);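 further: the enzyme is Sfp with the accession as filed and its product quenches rhodamine fluorescence; 0% = enzyme reaction without inhibitor and -100% = no enzyme wells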
#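 Fluorescence-quenching assay with 15 nM Sfp, 5 uM rhodamine-CoA and 12.5 uM BHQ-2-labelled ybbR peptide in pH 7.6 Hepes/MgCl2 buffer. Enzyme was pre-incubated with compound for 15 min at room temperature. Rate was taken from the 30-min fluorescence change (525/598 nm).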
# BAZ2B inh – qHTS Assay for Inhibitors of BAZ2B | Bromodomain adjacent to zinc finger domain protein 2B (Homo sapiens), Q9UIF8 | AlphaScreen BAZ2B-H3K14Ac peptide displacement | Potency, µM (series often up to 114 µM), without a hit: at the highest dose activity change, negative = inhibition, usual class: inhibitors | actives 4.4% (n = 360,000) | AID 504333, 2011; further: on the % scale 0 is the no-effect control and ±100 the full control effect; nearly all actives have a fitted effect of over 60% in size
#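 In this displacement format the biotinylated H3(5-23) peptide acetylated at Lys14 serves as ligand at 50 nM, with BAZ2B at 50 nM in PBS pH 7.4 containing 0.01% Tween-20. Donor and acceptor beads are 10 ug/mL final.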
# JMJD2A Tudor – qHTS Assay for Inhibitors of JMJD2A-Tudor Domain; Lysine-specific demethylase 4A (Homo sapiens), O75164; AlphaScreen JMJD2A-Tudor / H3K4me3 peptide binding; Potency, µM (series often up to 114 µM), without a hit: at the highest dose activity change, negative = inhibition, actives largely listed as inhibitors; actives 4.4% (n = 390,000); further: on the % scale 0 is the no-effect control and ±100 the full control effect; nearly all actives have a fitted effect of over 50% in size
# HP1b binding inh – HTS for Inhibitors of HP1-beta Chromodomain Interactions with Methylated Histone Tails; Chromobox protein homolog 1 (Homo sapiens), P83916; AlphaScreen HP1-beta / biotin-H3K9me3 peptide binding; Potency, µM (series often up to 114 µM), without a hit: at the top dose activity change, negative = inhibition, most hits filed as inhibitors; actives 0.56% (n = 390,000); AID 540317, 2011; further: nearly all actives have a fitted effect of over 70% in size
# Target sequence (P83916 whole entry, looked up): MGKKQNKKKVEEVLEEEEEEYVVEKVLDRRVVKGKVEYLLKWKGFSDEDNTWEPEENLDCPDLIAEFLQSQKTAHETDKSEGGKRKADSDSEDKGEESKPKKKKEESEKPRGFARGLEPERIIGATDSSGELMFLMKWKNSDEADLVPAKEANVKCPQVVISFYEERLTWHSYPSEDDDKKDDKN
#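 HP1-beta protein (50 nM final) preincubated 30 min at room temperature with biotinylated H3(1-18)K9me3 peptide (50 nM) in PBS pH 7.4, 0.01% Tween-20, then compound added for 30 min. AlphaScreen streptavidin donor/nickel chelate acceptor beads (10 ug/mL final), 30 min dark, luminescence read.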
# G9a inh – qHTS Assay for Inhibitors of Histone Lysine Methyltransferase G9a; Histone-lysine N-methyltransferase EHMT2 (Homo sapiens), Q96KQ7; G9a H3K9 monomethylation, AlphaScreen, 2 h; Potency, µM (titrated, usually from 102 µM), for inactives: at the highest dose activity, negative = inhibition, usual class: inhibitors; actives 8.8% (n = 350,000); further: on the % scale 0 is the no-effect control and ±100 the full control effect; nearly all actives have a fitted effect of over 75% in size
# Target sequence (Q96KQ7 913-1193 limits assumed): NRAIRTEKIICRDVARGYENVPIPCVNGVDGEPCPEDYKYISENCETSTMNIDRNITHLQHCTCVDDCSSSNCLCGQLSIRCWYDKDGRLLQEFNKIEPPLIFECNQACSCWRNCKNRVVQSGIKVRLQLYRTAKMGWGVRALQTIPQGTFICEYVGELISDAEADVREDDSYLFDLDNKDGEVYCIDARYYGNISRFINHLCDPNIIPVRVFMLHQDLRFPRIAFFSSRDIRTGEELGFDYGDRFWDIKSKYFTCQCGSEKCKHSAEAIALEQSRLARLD
#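 Step 1: enzyme (final 20 nM) with compound, 15 min RT. Step 2: substrate peptide 500 nM and SAM 20 uM, 2 h RT. Step 3: anti-H3K9me1 antibody and AlphaScreen beads, 10 min, then plate read.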
# Starred values were filed as active, the others as inactive; ? = inconclusive; · = no result shown; ! = not confirmed by another sample; [ ] = remark or other dose. The call rests on the fitted dose curve; in most records, active means well fitted curve in the direction sought with a large enough effect; inconclusive means small, poorly fitted or top-dose-only effect, or another doubt; inactive means no such curve, though single readings can be large; an effect the other way counts as inactive or inconclusive. Potency means the concentration at half of the fitted maximal effect.
SMILES,Sfp PPTase inh,BAZ2B inh,JMJD2A Tudor,HP1b binding inh,G9a inh
COc1ccc(N2CCN(C(=O)Cn3c(-c4cccs4)cc4ccccc43)CC2)cc1,·,-36.4%,-31.0%,-1.7%,?
CC(NCc1ccccc1)C1COc2ccccc2O1 (stereo not drawn),-8.8%,?,3.16µM*,-55.9%,31.6µM*
Cn1c(=O)c2c(nc(SCc3ccc(F)cc3)n2C)n(C)c1=O,15.1%,-4.2%,-4.0%,24.2%,3.0%
CCOC(=O)C1CCN(Cc2cn3c(-c4ccc(OC)cc4)nnc3s2)CC1,·,?,-23.5%,2.5%[57 µM],12.6µM*
CC(=O)N(CCC(c1ccco1)C(C)C)Cc1ccc(Cl)cc1 (stereo not drawn),-19.5%,-22.2%,-6.4%,54.5%,14.3%
Cc1cnc(NC(=O)c2ccncc2)s1,9.5%,-29.2%,4.5%,10.9%,50.1µM*
O=S1(=O)CCN(Cc2ccc(Cl)c(Cl)c2)CC1,12.3%,-2.2%,-2.5%,15.8%,2.1%[12.7 µM]
O=C(/C=C/c1ccc(F)cc1)Nc1nc2n(n1)C(c1ccc(Cl)cc1)C=C(c1ccccc1)N2 (stereo not drawn),·,5.2%,1.3%,35.5%,-9.2%[59 µM]
O=c1c2ccccc2sn1-c1ccc(S(=O)(=O)N2CCCCC2)cc1,·,·,8.91µM*,?,·
CC(=O)c1ccc(NC(=O)Cn2c(=O)nc(-c3ccccc3)c3ccccc32)cc1,·,-26.6%,5.0%,28.4%,10.8%[12.7 µM]
CCN(CC)P1(=O)OC(c2cc(OC)c(OC)c(OC)c2)=Nc2c1c(C)nn2-c1ccccc1 (stereo not drawn),7.3%,?,-20.3%,9.7%,50.1µM*
CC1CC(=O)N(c2ccc(N(C)Cc3ccccc3)c([N+](=O)[O-])c2)C1=O (stereo not drawn),-27.6%,11.2µM*,-10.2%,8.2%,-47.7%
CCN(CC)C(=O)c1ncn(C)c1C(=O)N(CC)CC,·,·,?,14.8%,·
CN(C)CCCN(C(=O)CCc1ccccc1)c1nc2c(F)cccc2s1,-6.0%,-27.9%,-22.8%,22.2%,?
O=C(c1c(F)cccc1F)N1CCCC1,8.8%,8.0%,5.1%,24.7%,·
OCCOCCn1c(C(CO)Nc2nc(-c3cccc(Br)c3)cs2)nc2ccccc21 (stereo not drawn),·,·,?,-20.3%,·
CCCn1c(C2CC(=O)N(c3ccc(C)cc3)C2)nc2ccccc21 (stereo not drawn),6.0%,-32.9%,18.9%,26.3%,23.9%[0.501 µM]
COc1ccc(O)c(/C=N/NC(=S)Nc2cccnc2)c1,-5.7%,·,25.1µM*,10.1%,?
Oc1cc2c(cc1O)C1c3ccc(O)c(O)c3OCC1(O)C2 (stereo not drawn),2.51µM*!,44.7µM*,3.55µM*,?,?
CCOc1ccc(CNC(=O)C(CC)n2nc(C)n3c(cc4occc43)c2=O)cc1OC (stereo not drawn),10.5%,-5.7%,-6.5%,31.4%,50.1µM*
C/C=C(\C)CN1CCN(c2cc(C)ccc2C)CC1,?,-32.5%,5.62µM*,?,1.26µM*
Cc1ccc(N=Nc2c(C)[nH]n(-c3ccccc3)c2=O)c(C)c1,-19.0%,12.8%,11.2µM*,22.4µM*,-13.5%
O=C(NC(=S)NNC(=O)c1ccco1)c1ccccc1,6.1%,4.3%,-28.8%,18.6%,25.1µM*
COc1ccc(C(=O)n2nc(-c3ccco3)nc2NCc2cccs2)cc1,·,-24.3%,-14.6%,-4.8%,10µM*
c1ccc(-c2nc3c([nH]2)CCc2nonc2-3)cc1,16.1%,-4.3%,-4.5%,42.5%,5.1%[59 µM]
COc1ccc(C)cc1NC(=O)CN(C)S(=O)(=O)c1ccc2[nH]c(=O)oc2c1,·,-17.4%,-15.7%,29.7%,2.8%[59 µM]
